Measurements taken from the supplement of paper PMC12282887.
± gives the standard deviation of the averaged measurements.

Key:
Experiment in all cases: promoter activity interaction Z-score (Lux/OD deviation from empty-vector control); higher = stronger promoter induction by the compound
[1] = test system: E. coli BW25113 acrABp lux reporter
Method in brief: (§1)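 E. coli BW25113 (wild type or marA, soxS or rob deletion) carrying low-copy luxCDABE promoter reporters grew in 40 µl LB Lennox in 384-well plates at 37°C. Each compound was tested at four 1:2 dilutions in biological duplicates. OD600 and luminescence were read every 30 min for 12 h. Areas were taken over 0–8 h (wild type) or 1–9 h (mutants), and wells below 10% of median growth area were removed. The score is the Z-transformed residual of growth-normalised luminescence fitted against the empty-vector control.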

[2] = test system: E. coli BW25113 micFp lux reporter
Method in brief: as §1

[3] = test system: E. coli BW25113 ompFp lux reporter
Method in brief: as §1

[4] = test system: E. coli BW25113 robp lux reporter
Method in brief: as §1

[5] = test system: E. coli BW25113 soxSp lux reporter
Method in brief: as §1

[6] = test system: E. coli BW25113 tolCp lux reporter
Method in brief: as §1

[7] = 0.011 µg/ml, genetic background: wild type
[8] = 0.011 µg/ml, genetic background: ΔmarA
[9] = 0.011 µg/ml, genetic background: Δrob
[10] = 0.011 µg/ml, genetic background: ΔsoxS
[11] = 0.022 µg/ml, genetic background: wild type
[12] = 0.022 µg/ml, genetic background: ΔmarA
[13] = 0.022 µg/ml, genetic background: Δrob
[14] = 0.022 µg/ml, genetic background: ΔsoxS
[15] = 0.044 µg/ml, genetic background: wild type
[16] = 0.044 µg/ml, genetic background: ΔsoxS
[17] = 0.0012 µg/ml, genetic background: wild type
[18] = 0.0012 µg/ml, genetic background: ΔmarA
[19] = 0.0012 µg/ml, genetic background: Δrob
[20] = 0.0012 µg/ml, genetic background: ΔsoxS
[21] = 0.0025 µg/ml, genetic background: wild type
[22] = 0.0025 µg/ml, genetic background: ΔmarA
[23] = 0.0025 µg/ml, genetic background: Δrob
[24] = 0.0025 µg/ml, genetic background: ΔsoxS
[25] = 0.005 µg/ml, genetic background: wild type
[26] = 0.005 µg/ml, genetic background: ΔmarA
[27] = 0.005 µg/ml, genetic background: Δrob
[28] = 0.005 µg/ml, genetic background: ΔsoxS
[29] = 0.0099 µg/ml, genetic background: wild type
[30] = 0.0099 µg/ml, genetic background: ΔmarA
[31] = 0.0099 µg/ml, genetic background: Δrob
[32] = 0.0099 µg/ml, genetic background: ΔsoxS

COc1c(N2C[C@@H]3CCCN[C@@H]3C2)c(F)cc2c(=O)c(C(=O)O)cn(C3CC3)c12 [Moxifloxacin]
promoter activity interaction Z-score [1, 7]: 0.0749 ± 0.025 | promoter activity interaction Z-score [1, 8]: -0.567 ± 0.78 | promoter activity interaction Z-score [1, 9]: 0.0419 ± 0.7 | promoter activity interaction Z-score [1, 10]: 0.247 ± 0.25 | promoter activity interaction Z-score [1, 11]: 0.793 ± 0.42 | promoter activity interaction Z-score [1, 12]: 1.07 ± 0.44 | promoter activity interaction Z-score [1, 13]: 0.898 ± 1.1 | promoter activity interaction Z-score [1, 14]: 0.353 ± 0.12 | promoter activity interaction Z-score [1, 15]: 3.94 | promoter activity interaction Z-score [1, 16]: 2.12 ± 1.1 | promoter activity interaction Z-score [2, 7]: -0.2 ± 0.019 | promoter activity interaction Z-score [2, 8]: 0.154 ± 0.019 | promoter activity interaction Z-score [2, 9]: 0.0249 ± 0.077 | promoter activity interaction Z-score [2, 10]: -0.0364 ± 0.073 | promoter activity interaction Z-score [2, 11]: -0.17 ± 0.072 | promoter activity interaction Z-score [2, 12]: 0.371 ± 0.036 | promoter activity interaction Z-score [2, 13]: 0.129 ± 0.04 | promoter activity interaction Z-score [2, 14]: 0.0515 ± 0.087 | promoter activity interaction Z-score [2, 15]: -0.648 ± 0.45 | promoter activity interaction Z-score [2, 16]: -0.721 ± 0.42 | promoter activity interaction Z-score [3, 7]: 0.138 ± 0.022 | promoter activity interaction Z-score [3, 8]: -0.0717 ± 0.18 | promoter activity interaction Z-score [3, 9]: 0.0886 ± 0.25 | promoter activity interaction Z-score [3, 10]: 0.123 ± 0.17 | promoter activity interaction Z-score [3, 11]: 0.271 ± 0.48 | promoter activity interaction Z-score [3, 12]: 0.695 ± 0.25 | promoter activity interaction Z-score [3, 13]: 0.555 ± 0.53 | promoter activity interaction Z-score [3, 14]: 0.184 ± 0.35 | promoter activity interaction Z-score [3, 15]: -0.0419 ± 2.9 | promoter activity interaction Z-score [4, 7]: 1.08 ± 0.33 | promoter activity interaction Z-score [4, 8]: 0.716 ± 0.13 | promoter activity interaction Z-score [4, 9]: 0.563 ± 0.16 | promoter activity interaction Z-score [4, 10]: 0.0805 ± 0.38 | promoter activity interaction Z-score [4, 11]: 0.311 ± 0.14 | promoter activity interaction Z-score [4, 12]: 0.295 ± 0.073 | promoter activity interaction Z-score [4, 13]: 0.251 ± 0.47 | promoter activity interaction Z-score [4, 14]: 0.687 ± 0.83 | promoter activity interaction Z-score [4, 15]: -1.23 ± 0.75 | promoter activity interaction Z-score [4, 16]: 1.18 ± 0.81 | promoter activity interaction Z-score [5, 7]: 0.023 ± 0.037 | promoter activity interaction Z-score [5, 8]: -0.096 ± 0.089 | promoter activity interaction Z-score [5, 9]: 0.0641 ± 0.18 | promoter activity interaction Z-score [5, 10]: 0.135 ± 0.027 | promoter activity interaction Z-score [5, 11]: 0.0383 ± 0.078 | promoter activity interaction Z-score [5, 12]: -0.0462 ± 0.065 | promoter activity interaction Z-score [5, 13]: -0.139 ± 0.043 | promoter activity interaction Z-score [5, 14]: 0.616 ± 0.023 | promoter activity interaction Z-score [5, 15]: 0.204 ± 0.017 | promoter activity interaction Z-score [5, 16]: 2.34 ± 1.4 | promoter activity interaction Z-score [6, 7]: 0.549 ± 0.068 | promoter activity interaction Z-score [6, 8]: -0.242 ± 0.2 | promoter activity interaction Z-score [6, 9]: -0.0406 ± 1.1 | promoter activity interaction Z-score [6, 10]: 0.127 ± 0.0073 | promoter activity interaction Z-score [6, 11]: -0.356 ± 0.14 | promoter activity interaction Z-score [6, 12]: -0.296 ± 0.43 | promoter activity interaction Z-score [6, 13]: -0.0729 ± 0.065 | promoter activity interaction Z-score [6, 14]: 1.75 ± 2.6 | promoter activity interaction Z-score [6, 15]: 0.111 ± 0.07 | promoter activity interaction Z-score [6, 16]: 0.782 ± 1.2

O=C(O)c1cn(C2CC2)c2cc(N3CCNCC3)c(F)cc2c1=O [Ciprofloxacin]
promoter activity interaction Z-score [1, 17]: -0.0508 ± 0.0034 | promoter activity interaction Z-score [1, 18]: 0.353 ± 0.13 | promoter activity interaction Z-score [1, 19]: 0.173 ± 0.043 | promoter activity interaction Z-score [1, 20]: 0.42 ± 0.15 | promoter activity interaction Z-score [1, 21]: 0.086 ± 0.043 | promoter activity interaction Z-score [1, 22]: 0.398 ± 0.6 | promoter activity interaction Z-score [1, 23]: 0.0723 ± 0.032 | promoter activity interaction Z-score [1, 24]: 0.345 ± 0.36 | promoter activity interaction Z-score [1, 25]: -0.0602 ± 0.085 | promoter activity interaction Z-score [1, 26]: 0.14 ± 0.38 | promoter activity interaction Z-score [1, 27]: -0.262 ± 0.024 | promoter activity interaction Z-score [1, 28]: 0.245 ± 0.15 | promoter activity interaction Z-score [1, 29]: 3.2 ± 0.99 | promoter activity interaction Z-score [2, 17]: -0.234 ± 0.19 | promoter activity interaction Z-score [2, 18]: 0.0327 ± 0.0091 | promoter activity interaction Z-score [2, 19]: -0.0152 ± 0.072 | promoter activity interaction Z-score [2, 20]: 0.0125 ± 0.049 | promoter activity interaction Z-score [2, 21]: -0.177 ± 0.22 | promoter activity interaction Z-score [2, 22]: 0.0702 ± 0.0035 | promoter activity interaction Z-score [2, 23]: 0.0396 ± 0.11 | promoter activity interaction Z-score [2, 24]: 0.236 ± 0.43 | promoter activity interaction Z-score [2, 25]: 0.0988 ± 0.0042 | promoter activity interaction Z-score [2, 26]: 0.222 ± 0.086 | promoter activity interaction Z-score [2, 27]: 0.149 ± 0.08 | promoter activity interaction Z-score [2, 28]: 0.0364 ± 0.036 | promoter activity interaction Z-score [2, 29]: -0.518 ± 0.27 | promoter activity interaction Z-score [2, 30]: -0.126 ± 0.0091 | promoter activity interaction Z-score [2, 31]: -0.163 | promoter activity interaction Z-score [2, 32]: -0.0606 ± 0.43 | promoter activity interaction Z-score [3, 17]: -0.438 ± 0.12 | promoter activity interaction Z-score [3, 18]: -0.0468 ± 0.33 | promoter activity interaction Z-score [3, 19]: -0.155 ± 0.71 | promoter activity interaction Z-score [3, 20]: 0.116 ± 0.044 | promoter activity interaction Z-score [3, 21]: -0.471 ± 0.096 | promoter activity interaction Z-score [3, 22]: -0.00111 ± 0.52 | promoter activity interaction Z-score [3, 23]: -0.691 ± 0.58 | promoter activity interaction Z-score [3, 24]: 0.136 ± 0.14 | promoter activity interaction Z-score [3, 25]: -0.511 ± 0.028 | promoter activity interaction Z-score [3, 26]: -0.0342 ± 0.14 | promoter activity interaction Z-score [3, 27]: -0.495 ± 0.56 | promoter activity interaction Z-score [3, 28]: -0.279 ± 0.43 | promoter activity interaction Z-score [3, 29]: -0.587 ± 0.72 | promoter activity interaction Z-score [4, 17]: 0.0678 ± 0.12 | promoter activity interaction Z-score [4, 18]: 0.253 ± 0.13 | promoter activity interaction Z-score [4, 19]: 0.0957 ± 0.66 | promoter activity interaction Z-score [4, 20]: 1.22 ± 0.77 | promoter activity interaction Z-score [4, 21]: 0.3 ± 0.26 | promoter activity interaction Z-score [4, 22]: -0.0277 ± 0.16 | promoter activity interaction Z-score [4, 23]: 0.0548 ± 0.78 | promoter activity interaction Z-score [4, 24]: 1.24 ± 1.1 | promoter activity interaction Z-score [4, 25]: 0.247 ± 0.46 | promoter activity interaction Z-score [4, 26]: 0.267 ± 0.41 | promoter activity interaction Z-score [4, 27]: -0.0594 ± 0.79 | promoter activity interaction Z-score [4, 28]: 0.171 ± 0.16 | promoter activity interaction Z-score [4, 29]: -0.624 ± 0.76 | promoter activity interaction Z-score [4, 30]: -0.611 | promoter activity interaction Z-score [5, 17]: -0.0335 ± 0.15 | promoter activity interaction Z-score [5, 18]: 0.12 ± 0.047 | promoter activity interaction Z-score [5, 19]: 0.0163 ± 0.22 | promoter activity interaction Z-score [5, 20]: 0.466 ± 0.26 | promoter activity interaction Z-score [5, 21]: -0.17 ± 0.048 | promoter activity interaction Z-score [5, 22]: 0.0948 ± 0.18 | promoter activity interaction Z-score [5, 23]: -0.0974 ± 0.25 | promoter activity interaction Z-score [5, 24]: 0.326 ± 0.014 | promoter activity interaction Z-score [5, 25]: 0.14 ± 0.19 | promoter activity interaction Z-score [5, 26]: 0.125 ± 0.098 | promoter activity interaction Z-score [5, 27]: 0.0524 ± 0.27 | promoter activity interaction Z-score [5, 28]: 0.682 ± 0.7 | promoter activity interaction Z-score [5, 29]: 0.127 ± 0.063 | promoter activity interaction Z-score [5, 30]: 0.0874 ± 0.13 | promoter activity interaction Z-score [5, 31]: -0.378 ± 0.17 | promoter activity interaction Z-score [5, 32]: 3.89 ± 2.3 | promoter activity interaction Z-score [6, 17]: 0.3 ± 0.42 | promoter activity interaction Z-score [6, 18]: 0.215 ± 0.83 | promoter activity interaction Z-score [6, 19]: -0.563 ± 1 | promoter activity interaction Z-score [6, 20]: 0.363 ± 0.45 | promoter activity interaction Z-score [6, 21]: 0.307 ± 0.13 | promoter activity interaction Z-score [6, 22]: -0.633 ± 0.058 | promoter activity interaction Z-score [6, 23]: -0.452 ± 0.41 | promoter activity interaction Z-score [6, 24]: 0.599 ± 0.74 | promoter activity interaction Z-score [6, 25]: 0.224 ± 0.038 | promoter activity interaction Z-score [6, 26]: 0.452 ± 0.24 | promoter activity interaction Z-score [6, 27]: -0.267 ± 1.4 | promoter activity interaction Z-score [6, 28]: 0.965 ± 0.61 | promoter activity interaction Z-score [6, 29]: -0.238 ± 0.84 | promoter activity interaction Z-score [6, 30]: 0.207 ± 0.2 | promoter activity interaction Z-score [6, 31]: -2.22 ± 0.97 | promoter activity interaction Z-score [6, 32]: 1.85 ± 0.19
